Whole data set: some 8,300 sequences, median “log2 fold change of degron read counts, EGFP-low vs EGFP+ sorted cells (limma voom), compound-induced degradation” near -1.1, cut for the highest 2% near 3.2. What follows is part of a selection rich in the highest values, with near analogues and random picks from the rest.
Biological target: T1, CRBN, Q96SW2
T1 chain: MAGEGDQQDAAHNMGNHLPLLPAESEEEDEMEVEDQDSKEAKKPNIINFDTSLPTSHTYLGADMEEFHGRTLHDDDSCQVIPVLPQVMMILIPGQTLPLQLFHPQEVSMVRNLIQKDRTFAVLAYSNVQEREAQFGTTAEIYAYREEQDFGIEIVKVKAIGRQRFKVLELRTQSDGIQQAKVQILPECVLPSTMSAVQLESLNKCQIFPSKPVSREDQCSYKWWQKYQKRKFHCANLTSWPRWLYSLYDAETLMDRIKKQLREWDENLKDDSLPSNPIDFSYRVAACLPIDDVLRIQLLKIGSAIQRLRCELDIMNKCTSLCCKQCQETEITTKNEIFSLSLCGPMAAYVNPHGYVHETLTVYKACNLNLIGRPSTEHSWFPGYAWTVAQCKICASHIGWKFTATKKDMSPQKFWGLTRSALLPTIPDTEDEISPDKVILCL
Assay: log2 fold change of degron read counts, EGFP-low vs EGFP+ sorted cells (limma voom), compound-induced degradation; higher = more compound-induced degradation of the degron-EGFP fusion; degrons are variants of IKZF1/3 zinc finger 2; compound dose not given here
Conditions: Jurkat, 18 h
Experimental: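 Pooled library of 8380 IKZF3 ZF2 degron mutants (positions 146-167 varied within the IKZF3 130-189 degron; only the varied core is printed, flanks not printed) fused to EGFP with IRES-mCherry, lentivirally expressed in Jurkat cells. mCherry+ cells were treated with one IMiD compound for 18 h (dose not stated) and FACS-sorted into EGFP-low and EGFP+ populations. Degron sequences were counted by NGS, and log2FC (EGFP-low vs EGFP+) was estimated by limma voom over 3 biological replicates.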

[1] = compound: compound 19 (5-tert-butyl-thalidomide)
[2] = compound: compound 22 (5-morpholino-thalidomide)
[3] = compound: compound 33 (diphenyl IMiD analogue)
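Also: pooled lentiviral library of zinc finger degron-EGFP fusions in mCherry-positive Jurkat cells, FACS-sorted after compound exposure, with degron abundance counted by next-generation sequencing.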

## LTCEICGFWCTQKGNLLRHIKL [46L_47T_49E_50I_52G_53F_54W_55C_67L_, Q9UKT9]
[1]
  log2 fold change of degron read counts: -0.648
[2]
  log2 fold change of degron read counts: -0.501
[3]
  log2 fold change of degron read counts: 0.784
compound: thalidomide
  log2 fold change of degron read counts: 0.539

## FDCDICGAAFTQKGNLLRHIKL [46F_47D_49D_50I_52G_53A_54A_55F_67L_, Q9UKT9]
[1]
  log2 fold change of degron read counts: 0.561
[2]
  log2 fold change of degron read counts: -1.32
[3]
  log2 fold change of degron read counts: -1.46
compound: thalidomide
  log2 fold change of degron read counts: -0.827

## FRCEICGHVFTQKGNLLRHIKL [46F_47R_49E_50I_52G_53H_54V_55F_67L_, Q9UKT9]
[1]
  log2 fold change of degron read counts: -2.92
[2]
  log2 fold change of degron read counts: -3.64
[3]
  log2 fold change of degron read counts: -1.71
compound: thalidomide
  log2 fold change of degron read counts: -2.21

## FMCNVCGAAFTQKGNLLRHIKL [46F_47M_49N_50V_52G_53A_54A_55F_67L_, Q9UKT9]
[1]
  log2 fold change of degron read counts: -1.07
[2]
  log2 fold change of degron read counts: -0.0279
[3]
  log2 fold change of degron read counts: 2
compound: thalidomide
  log2 fold change of degron read counts: 0.272

## FTCEVCGAGFTQKGNLLRHIKL [46F_47T_49E_50V_52G_53A_54G_55F_67L_, Q9UKT9]
[1]
  log2 fold change of degron read counts: 2.39
[2]
  log2 fold change of degron read counts: 2.34
[3]
  log2 fold change of degron read counts: 2.42
compound: thalidomide
  log2 fold change of degron read counts: 2.32

## FNCDVCGAFFTQKGNLLRHIKL [46F_47N_49D_50V_52G_53A_54F_55F_67L_, Q9UKT9]
[1]
  log2 fold change of degron read counts: -1.57
[2]
  log2 fold change of degron read counts: -2.42
[3]
  log2 fold change of degron read counts: -1.91
compound: thalidomide
  log2 fold change of degron read counts: -2.42

## LDCNQCGFCCTQKGNLLRHIKL [46L_47D_49N_50Q_52G_53F_54C_55C_67L_, Q9UKT9]
[1]
  log2 fold change of degron read counts: -2.36
[2]
  log2 fold change of degron read counts: -3.41
[3]
  log2 fold change of degron read counts: -2.85
compound: thalidomide
  log2 fold change of degron read counts: -2.58

## FTCEICGAWFTQKGNLLRHIKL [46F_47T_49E_50I_52G_53A_54W_55F_67L_, Q9UKT9]
[1]
  log2 fold change of degron read counts: -0.788
[2]
  log2 fold change of degron read counts: -0.479
[3]
  log2 fold change of degron read counts: 1.12
compound: thalidomide
  log2 fold change of degron read counts: 1.04

## FRCSVCGHLFTQKGNLLRHIKL [46F_47R_49S_50V_52G_53H_54L_55F_67L_, Q9UKT9]
[1]
  log2 fold change of degron read counts: -2.53
[2]
  log2 fold change of degron read counts: -3.16
[3]
  log2 fold change of degron read counts: -2.34
compound: thalidomide
  log2 fold change of degron read counts: -2.39

## LYCNQCGFQCTQKGNLLRHIKL [46L_47Y_49N_50Q_52G_53F_54Q_55C_67L_, Q9UKT9]
[1]
  log2 fold change of degron read counts: -1.36
[2]
  log2 fold change of degron read counts: -0.758
[3]
  log2 fold change of degron read counts: -1.33
compound: thalidomide
  log2 fold change of degron read counts: -2.14

## LWCPICGFECTQKGNLLRHIKL [46L_47W_49P_50I_52G_53F_54E_55C_67L_, Q9UKT9]
[1]
  log2 fold change of degron read counts: 2.12
[2]
  log2 fold change of degron read counts: 2.64
[3]
  log2 fold change of degron read counts: 2.17
compound: thalidomide
  log2 fold change of degron read counts: 0.382

## LTCPICGFECTQKGNLLRHIKL [46L_47T_49P_50I_52G_53F_54E_55C_67L_, Q9UKT9]
[1]
  log2 fold change of degron read counts: 0.6
[2]
  log2 fold change of degron read counts: 1.64
[3]
  log2 fold change of degron read counts: 1.55
compound: thalidomide
  log2 fold change of degron read counts: 2.4

## LYCPICGFSCTQKGNLLRHIKL [46L_47Y_49P_50I_52G_53F_54S_55C_67L_, Q9UKT9]
[1]
  log2 fold change of degron read counts: 3.73
[2]
  log2 fold change of degron read counts: 3.72
[3]
  log2 fold change of degron read counts: 3.09
compound: thalidomide
  log2 fold change of degron read counts: 2.7

## LQCPICGFWCTQKGNLLRHIKL [46L_47Q_49P_50I_52G_53F_54W_55C_67L_, Q9UKT9]
[1]
  log2 fold change of degron read counts: 0.033
[2]
  log2 fold change of degron read counts: 0.594
[3]
  log2 fold change of degron read counts: 1.15
compound: thalidomide
  log2 fold change of degron read counts: 2.58

## LWCPICGFSCTQKGNLLRHIKL [46L_47W_49P_50I_52G_53F_54S_55C_67L_, Q9UKT9]
[1]
  log2 fold change of degron read counts: 3.31
[2]
  log2 fold change of degron read counts: 3.57
[3]
  log2 fold change of degron read counts: 2.84
compound: thalidomide
  log2 fold change of degron read counts: 2.33

## LQCPICGFSCTQKGNLLRHIKL [46L_47Q_49P_50I_52G_53F_54S_55C_67L_, Q9UKT9]
[1]
  log2 fold change of degron read counts: 2.67
[2]
  log2 fold change of degron read counts: 2.76
[3]
  log2 fold change of degron read counts: 2.41
compound: thalidomide
  log2 fold change of degron read counts: 3.53

## LQCPICGFGCTQKGNLLRHIKL [46L_47Q_49P_50I_52G_53F_54G_55C_67L_, Q9UKT9]
[1]
  log2 fold change of degron read counts: 2.46
[2]
  log2 fold change of degron read counts: 2.07
[3]
  log2 fold change of degron read counts: 1.63
compound: thalidomide
  log2 fold change of degron read counts: 3.23

## LTCPICGFSCTQKGNLLRHIKL [46L_47T_49P_50I_52G_53F_54S_55C_67L_, Q9UKT9]
[1]
  log2 fold change of degron read counts: 2.51
[2]
  log2 fold change of degron read counts: 3.37
[3]
  log2 fold change of degron read counts: 2.87
compound: thalidomide
  log2 fold change of degron read counts: 3.49

## LYCPICGFECTQKGNLLRHIKL [46L_47Y_49P_50I_52G_53F_54E_55C_67L_, Q9UKT9]
[1]
  log2 fold change of degron read counts: 2.78
[2]
  log2 fold change of degron read counts: 2.56
[3]
  log2 fold change of degron read counts: 2.08
compound: thalidomide
  log2 fold change of degron read counts: 0.736

## FDCEVCGAYFTQKGNLLRHIKL [46F_47D_49E_50V_52G_53A_54Y_55F_67L_, Q9UKT9]
[1]
  log2 fold change of degron read counts: -0.638
[2]
  log2 fold change of degron read counts: -1.5
[3]
  log2 fold change of degron read counts: -0.115
compound: thalidomide
  log2 fold change of degron read counts: -0.462

## LVCNQCGFTCTQKGNLLRHIKL [46L_47V_49N_50Q_52G_53F_54T_55C_67L_, Q9UKT9]
[1]
  log2 fold change of degron read counts: -2.33
[2]
  log2 fold change of degron read counts: -3.26
[3]
  log2 fold change of degron read counts: -0.847
compound: thalidomide
  log2 fold change of degron read counts: -1.21

## FLCNQCGHSFTQKGNLLRHIKL [46F_47L_49N_50Q_52G_53H_54S_55F_67L_, Q9UKT9]
[1]
  log2 fold change of degron read counts: -2.63
[2]
  log2 fold change of degron read counts: -2.99
[3]
  log2 fold change of degron read counts: -3.12
compound: thalidomide
  log2 fold change of degron read counts: -2.74

## FACEICGRIFTQKGNLLRHIKL [46F_47A_49E_50I_52G_53R_54I_55F_67L_, Q9UKT9]
[1]
  log2 fold change of degron read counts: 0.366
[2]
  log2 fold change of degron read counts: -1.59
[3]
  log2 fold change of degron read counts: -1.49
compound: thalidomide
  log2 fold change of degron read counts: -1.01

## FVCDICGANFTQKGNLLRHIKL [46F_47V_49D_50I_52G_53A_54N_55F_67L_, Q9UKT9]
[1]
  log2 fold change of degron read counts: -0.564
[2]
  log2 fold change of degron read counts: 1.47
[3]
  log2 fold change of degron read counts: 0.815
compound: thalidomide
  log2 fold change of degron read counts: 1.12

## FKCPICGRQFTQKGNLLRHIKL [46F_47K_49P_50I_52G_53R_54Q_55F_67L_, Q9UKT9]
[1]
  log2 fold change of degron read counts: -2.24
[2]
  log2 fold change of degron read counts: -2.58
[3]
  log2 fold change of degron read counts: -2.12
compound: thalidomide
  log2 fold change of degron read counts: -0.821

## LFCPICGFSCTQKGNLLRHIKL [46L_47F_49P_50I_52G_53F_54S_55C_67L_, Q9UKT9]
[1]
  log2 fold change of degron read counts: 3.55
[2]
  log2 fold change of degron read counts: 3.56
[3]
  log2 fold change of degron read counts: 2.79
compound: thalidomide
  log2 fold change of degron read counts: 2.78

## LCCPICGFSCTQKGNLLRHIKL [46L_47C_49P_50I_52G_53F_54S_55C_67L_, Q9UKT9]
[1]
  log2 fold change of degron read counts: 2.83
[2]
  log2 fold change of degron read counts: 3.15
[3]
  log2 fold change of degron read counts: 3
compound: thalidomide
  log2 fold change of degron read counts: 3.11

## LFCPICGFECTQKGNLLRHIKL [46L_47F_49P_50I_52G_53F_54E_55C_67L_, Q9UKT9]
[1]
  log2 fold change of degron read counts: 2.8
[2]
  log2 fold change of degron read counts: 2.89
[3]
  log2 fold change of degron read counts: 1.47
compound: thalidomide
  log2 fold change of degron read counts: 0.989

## LRCPICGFSCTQKGNLLRHIKL [46L_47R_49P_50I_52G_53F_54S_55C_67L_, Q9UKT9]
[1]
  log2 fold change of degron read counts: 2.24
[2]
  log2 fold change of degron read counts: 1.9
[3]
  log2 fold change of degron read counts: 2.44
compound: thalidomide
  log2 fold change of degron read counts: 2.71

## LNCPICGFSCTQKGNLLRHIKL [46L_47N_49P_50I_52G_53F_54S_55C_67L_, Q9UKT9]
[1]
  log2 fold change of degron read counts: 2.9
[2]
  log2 fold change of degron read counts: 2.01
[3]
  log2 fold change of degron read counts: 1.38
compound: thalidomide
  log2 fold change of degron read counts: 2

## LVCPICGFSCTQKGNLLRHIKL [46L_47V_49P_50I_52G_53F_54S_55C_67L_, Q9UKT9]
[1]
  log2 fold change of degron read counts: 2.25
[2]
  log2 fold change of degron read counts: 3.63
[3]
  log2 fold change of degron read counts: 2.38
compound: thalidomide
  log2 fold change of degron read counts: 3.59

Source: the supplement of paper PMC12645437, “Orthogonal IMiD-Degron Pairs Induce Selective Protein Degradation in Cells” (ACS Chemical Biology, 2025)
